# Measured values reported in the supplement of paper PMC12067093, “Discovery and optimisation of a covalent ligand for TRIM25 and its application to targeted protein ubiquitination” (Chemical Science, 2025).
# Targets with the largest changes are over-represented here; the source holds about 21,000 in all.
# Compound: Cc1cc(ccc1-c1ccccc1)C(=O)N1CCCN(CC1)C(=O)CCl [compound 10]
# Experiment: probe-labelled cysteine peptide fold change vs DMSO (competition) (log2 fold change); higher = less target engagement (more negative = stronger competition)
# Conditions: THP-1, incubation time: 4 h
# 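Note: competitive profiling in live THP-1 cells: cysteine peptides tagged with an iodoacetamide desthiobiotin (IA-DTB) probe, intensity after compound treatment relative to DMSO-treated cells.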
# Sequence of UniProt P48449 (P48449 whole entry, looked up): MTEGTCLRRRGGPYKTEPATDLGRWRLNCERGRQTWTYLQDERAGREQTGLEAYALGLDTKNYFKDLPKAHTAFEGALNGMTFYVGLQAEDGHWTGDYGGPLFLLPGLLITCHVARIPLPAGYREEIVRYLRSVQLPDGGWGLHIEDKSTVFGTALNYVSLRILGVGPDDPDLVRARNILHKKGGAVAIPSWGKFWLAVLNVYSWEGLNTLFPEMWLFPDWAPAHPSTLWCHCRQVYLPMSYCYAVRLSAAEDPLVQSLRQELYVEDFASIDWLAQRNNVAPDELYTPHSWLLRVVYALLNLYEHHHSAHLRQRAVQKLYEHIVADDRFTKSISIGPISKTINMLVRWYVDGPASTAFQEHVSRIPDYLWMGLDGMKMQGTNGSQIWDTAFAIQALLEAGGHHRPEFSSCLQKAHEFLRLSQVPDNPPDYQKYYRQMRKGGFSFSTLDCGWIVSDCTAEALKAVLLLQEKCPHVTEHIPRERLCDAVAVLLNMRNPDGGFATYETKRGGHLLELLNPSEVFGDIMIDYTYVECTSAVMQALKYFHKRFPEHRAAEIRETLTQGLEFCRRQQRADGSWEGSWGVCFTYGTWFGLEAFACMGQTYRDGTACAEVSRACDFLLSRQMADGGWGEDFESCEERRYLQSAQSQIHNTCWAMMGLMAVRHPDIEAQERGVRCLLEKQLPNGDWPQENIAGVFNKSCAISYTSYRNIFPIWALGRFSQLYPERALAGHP
# Sequence of UniProt Q86YT6 (Q86YT6 whole entry, looked up): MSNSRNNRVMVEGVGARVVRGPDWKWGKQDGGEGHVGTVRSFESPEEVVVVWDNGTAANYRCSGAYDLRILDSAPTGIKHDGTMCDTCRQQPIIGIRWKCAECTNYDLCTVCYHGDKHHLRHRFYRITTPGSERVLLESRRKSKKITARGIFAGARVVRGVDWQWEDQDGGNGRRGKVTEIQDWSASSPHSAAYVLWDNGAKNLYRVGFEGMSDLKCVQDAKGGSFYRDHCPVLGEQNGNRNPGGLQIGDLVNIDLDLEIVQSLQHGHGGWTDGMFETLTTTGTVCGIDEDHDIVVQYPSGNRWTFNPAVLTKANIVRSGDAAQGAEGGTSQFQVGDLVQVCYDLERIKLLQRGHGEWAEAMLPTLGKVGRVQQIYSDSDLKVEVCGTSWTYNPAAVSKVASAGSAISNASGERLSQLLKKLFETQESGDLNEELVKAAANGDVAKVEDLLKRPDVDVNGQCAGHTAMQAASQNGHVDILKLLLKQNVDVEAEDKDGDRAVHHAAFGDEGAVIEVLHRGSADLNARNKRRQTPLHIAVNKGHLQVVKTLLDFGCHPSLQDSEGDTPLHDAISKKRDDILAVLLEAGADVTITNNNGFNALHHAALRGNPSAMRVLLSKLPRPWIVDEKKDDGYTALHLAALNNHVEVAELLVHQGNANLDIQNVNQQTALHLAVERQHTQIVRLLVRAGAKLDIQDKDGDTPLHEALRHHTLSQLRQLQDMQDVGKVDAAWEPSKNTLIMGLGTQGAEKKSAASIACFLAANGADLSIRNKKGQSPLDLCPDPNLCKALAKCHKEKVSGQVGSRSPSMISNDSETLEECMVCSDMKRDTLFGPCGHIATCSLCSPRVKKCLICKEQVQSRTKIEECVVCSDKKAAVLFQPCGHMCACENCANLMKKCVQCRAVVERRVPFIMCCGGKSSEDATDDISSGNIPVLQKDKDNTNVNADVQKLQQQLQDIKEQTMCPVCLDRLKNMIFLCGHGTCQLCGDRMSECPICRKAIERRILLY
# Sequence of UniProt P33991 (P33991 whole entry, looked up): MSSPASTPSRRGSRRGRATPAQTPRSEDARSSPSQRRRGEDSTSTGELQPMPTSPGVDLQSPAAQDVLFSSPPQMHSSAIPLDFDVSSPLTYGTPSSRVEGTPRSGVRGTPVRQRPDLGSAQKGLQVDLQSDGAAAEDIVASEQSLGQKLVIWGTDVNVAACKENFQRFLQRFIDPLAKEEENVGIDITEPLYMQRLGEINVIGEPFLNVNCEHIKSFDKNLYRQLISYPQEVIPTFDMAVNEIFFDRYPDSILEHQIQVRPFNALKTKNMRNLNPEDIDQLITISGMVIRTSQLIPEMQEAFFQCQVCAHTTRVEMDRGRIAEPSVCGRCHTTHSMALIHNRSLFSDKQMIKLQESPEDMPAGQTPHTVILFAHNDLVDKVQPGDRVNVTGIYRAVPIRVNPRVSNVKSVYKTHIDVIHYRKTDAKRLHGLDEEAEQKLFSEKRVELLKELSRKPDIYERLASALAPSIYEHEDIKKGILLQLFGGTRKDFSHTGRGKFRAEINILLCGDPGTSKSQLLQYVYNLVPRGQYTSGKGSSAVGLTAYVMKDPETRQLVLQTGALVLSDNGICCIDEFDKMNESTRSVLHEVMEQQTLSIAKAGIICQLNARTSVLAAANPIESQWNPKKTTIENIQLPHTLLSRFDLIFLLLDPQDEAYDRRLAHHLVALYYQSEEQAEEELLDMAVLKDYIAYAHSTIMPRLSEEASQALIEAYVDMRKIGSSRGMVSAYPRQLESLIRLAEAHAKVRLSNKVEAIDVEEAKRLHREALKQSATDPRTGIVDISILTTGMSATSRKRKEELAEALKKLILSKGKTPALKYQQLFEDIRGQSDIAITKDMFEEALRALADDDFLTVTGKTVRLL
# Sequence of UniProt Q92918 (Q92918 whole entry, looked up): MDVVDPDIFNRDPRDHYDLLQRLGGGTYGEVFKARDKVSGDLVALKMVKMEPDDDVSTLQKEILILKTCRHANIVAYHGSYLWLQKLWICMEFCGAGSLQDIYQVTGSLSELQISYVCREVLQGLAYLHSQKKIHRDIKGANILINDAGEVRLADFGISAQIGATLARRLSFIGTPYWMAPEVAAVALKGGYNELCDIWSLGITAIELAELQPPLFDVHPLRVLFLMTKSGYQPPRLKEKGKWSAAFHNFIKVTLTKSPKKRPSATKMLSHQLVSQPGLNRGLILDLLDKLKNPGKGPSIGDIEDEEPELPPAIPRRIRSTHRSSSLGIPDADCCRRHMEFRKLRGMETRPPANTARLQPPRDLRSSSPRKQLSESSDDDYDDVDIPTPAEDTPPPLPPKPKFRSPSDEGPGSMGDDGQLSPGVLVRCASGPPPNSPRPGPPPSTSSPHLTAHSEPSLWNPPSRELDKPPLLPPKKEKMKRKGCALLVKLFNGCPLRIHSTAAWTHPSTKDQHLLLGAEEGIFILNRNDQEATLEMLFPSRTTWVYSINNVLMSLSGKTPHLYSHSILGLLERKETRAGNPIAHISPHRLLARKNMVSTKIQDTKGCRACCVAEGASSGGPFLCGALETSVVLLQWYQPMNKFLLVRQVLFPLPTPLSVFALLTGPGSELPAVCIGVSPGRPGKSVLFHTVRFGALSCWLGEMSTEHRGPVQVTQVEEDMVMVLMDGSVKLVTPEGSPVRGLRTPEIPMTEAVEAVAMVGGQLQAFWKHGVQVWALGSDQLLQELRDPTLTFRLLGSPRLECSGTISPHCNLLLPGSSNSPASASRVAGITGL
# Sequence of UniProt Q9BVC4 (Q9BVC4 whole entry, looked up): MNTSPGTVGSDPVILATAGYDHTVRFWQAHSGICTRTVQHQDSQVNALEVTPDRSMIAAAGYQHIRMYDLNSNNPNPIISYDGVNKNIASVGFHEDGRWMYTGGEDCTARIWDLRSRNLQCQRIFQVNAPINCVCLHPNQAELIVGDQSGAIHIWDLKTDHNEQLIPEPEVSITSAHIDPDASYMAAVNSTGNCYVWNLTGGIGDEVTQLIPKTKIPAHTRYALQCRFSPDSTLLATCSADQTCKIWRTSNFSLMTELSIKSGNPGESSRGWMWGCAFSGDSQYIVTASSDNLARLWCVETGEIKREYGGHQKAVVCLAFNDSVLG
# Sequence of UniProt Q9UBB5 (Q9UBB5 whole entry, looked up): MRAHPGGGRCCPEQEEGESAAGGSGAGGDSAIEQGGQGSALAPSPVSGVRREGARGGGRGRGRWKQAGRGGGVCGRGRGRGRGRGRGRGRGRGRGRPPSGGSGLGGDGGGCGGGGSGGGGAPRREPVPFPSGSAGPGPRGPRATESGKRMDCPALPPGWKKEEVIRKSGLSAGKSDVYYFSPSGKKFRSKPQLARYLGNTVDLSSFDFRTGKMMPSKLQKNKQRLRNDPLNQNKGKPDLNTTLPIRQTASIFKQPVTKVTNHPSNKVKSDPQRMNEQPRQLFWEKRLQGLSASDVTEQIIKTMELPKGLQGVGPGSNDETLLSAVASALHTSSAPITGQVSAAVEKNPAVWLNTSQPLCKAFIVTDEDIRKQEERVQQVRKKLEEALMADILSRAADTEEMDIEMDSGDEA
# Sequence of UniProt Q00013 (Q00013 whole entry, looked up): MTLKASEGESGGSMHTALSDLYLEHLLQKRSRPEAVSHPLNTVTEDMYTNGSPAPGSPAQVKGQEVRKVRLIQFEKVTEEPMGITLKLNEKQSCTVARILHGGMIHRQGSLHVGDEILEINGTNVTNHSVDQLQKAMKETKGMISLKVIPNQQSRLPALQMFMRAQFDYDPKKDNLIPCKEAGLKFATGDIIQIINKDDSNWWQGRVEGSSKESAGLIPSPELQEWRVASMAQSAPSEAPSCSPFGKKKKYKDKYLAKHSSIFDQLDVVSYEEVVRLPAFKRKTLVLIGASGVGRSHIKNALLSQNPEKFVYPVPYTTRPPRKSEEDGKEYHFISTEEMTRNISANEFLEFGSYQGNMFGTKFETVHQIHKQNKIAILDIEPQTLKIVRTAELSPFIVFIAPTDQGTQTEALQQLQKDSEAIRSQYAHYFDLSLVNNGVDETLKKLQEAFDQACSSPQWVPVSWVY
# Sequence of UniProt P16455 (P16455 whole entry, looked up): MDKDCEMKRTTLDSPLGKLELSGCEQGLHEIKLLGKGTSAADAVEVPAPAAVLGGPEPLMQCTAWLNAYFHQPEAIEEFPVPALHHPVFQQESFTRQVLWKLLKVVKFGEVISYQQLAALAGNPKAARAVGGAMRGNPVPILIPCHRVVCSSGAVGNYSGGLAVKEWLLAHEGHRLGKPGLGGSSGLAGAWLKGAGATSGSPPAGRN
# Sequence of UniProt Q9Y333 (Q9Y333 whole entry, looked up): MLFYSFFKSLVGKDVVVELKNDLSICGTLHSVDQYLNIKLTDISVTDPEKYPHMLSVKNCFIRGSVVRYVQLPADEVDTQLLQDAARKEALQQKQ
Target,probe-labelled cysteine peptide fold change (10 µM),probe-labelled cysteine peptide fold change (50 µM)
MYBBP1A_Q9BQG0_623_SPAESCDLLGDIQTCIR (UniProt Q9BQG0),-0.0385,-0.16
MPP1_Q00013_454_KLQEAFDQACSSPQWVPVSWVY (UniProt Q00013),-0.0366,-0.104
MKI67_P46013_643_SQHDILQMICSK (UniProt P46013),-0.612,-2.28
MDN1_Q9NU22_2158_CLGEGGK (UniProt Q9NU22),-0.171,-1.54
MAP4K1_Q92918_334+335_SSSLGIPDADCCR (UniProt Q92918),-0.26,-1.18
LYPLA1_O75608_144_LAGVTALSCWLPLR (UniProt O75608),0.21,0.0595
LSS_P48449_471_CPHVTEHIPR (UniProt P48449),-0.184,-0.209
LYST_Q99698_2223_SEDDSPGDESCPR (UniProt Q99698),-0.367,-1.41
MMTAG2_Q9BU76_103_EDFAEVCKR (UniProt Q9BU76),-0.168,-0.321
MPI_P34949_289_GDCVECMACSDNTVR (UniProt P34949),0.0622,-0.0489
MYCBP2_O75592_3392_MPCLYLQTLAR (UniProt O75592),-0.0844,-0.345
MCMBP_Q9BTE3_325_LQHINPLLPACLNK (UniProt Q9BTE3),-0.451,-1.87
MBD2_Q9UBB5_111_GRPPSGGSGLGGDGGGCGGGGSGGGGAPR (UniProt Q9UBB5),-0.142,-1.1
MFN1_Q8IWA4_513_LCSDFQEDIVFR (UniProt Q8IWA4),-0.0991,0.451
MFSD14A_Q96MC6_465_HCGSHSHPHNTQAPGEAK (UniProt Q96MC6),-0.39,-1.11
MIB1_Q86YT6_103_CAECTNYDLCTVCYHGDK (UniProt Q86YT6),0.0824,-0.0966
MCM6_Q14566_158_THPVHPELVSGTFLCLDCQTVIRDVEQQFK (UniProt Q14566),0.0358,-0.522
LSM2_Q9Y333_26_DVVVELKNDLSICGTLHSVDQYLNIK (UniProt Q9Y333),0.0504,-0.543
LONP1_P36776_909_AGVTCIVLPAENKK (UniProt P36776),-0.00288,-0.138
MARS_P56192_38_AEVLISTVGPEDCVVPFLTRPK (UniProt P56192),-0.0722,0.0548
MAK16_Q9BXY0_17_QFCSFK (UniProt Q9BXY0),-0.115,-0.166
LRP1_Q07954_3021_GGDPHSCK (UniProt Q07954),-0.193,-0.308
MCM3_P25205_119+123+126_TLTSCFLSCVVCVEGIVTK (UniProt P25205),-0.0216,-1.13
LUC7L3_O95232_40+43_YYLCGFCPAELFTNTR (UniProt O95232),0.232,-0.733
MRC2_Q9UBG0_187_IYGSEEDLCALPYHEVYTIQGNSHGKPCTIPFK (UniProt Q9UBG0),-0.0343,-0.784
MLST8_Q9BVC4_34_FWQAHSGICTR (UniProt Q9BVC4),-0.182,0.0338
MCM4_P33991_328_IAEPSVCGR (UniProt P33991),0.0169,-0.0125
MGMT_P16455_145_GNPVPILIPCHR (UniProt P16455),-1.04,-1.29
